# High-throughput results: PubChem BioAssay, National Center for Advancing Translational Sciences (NCATS)
# Sampled rows, rich in hits. Any-hit rate of the full collection: about 5.5%.
# uPA surface inh – inhibitors of cell surface uPA generation; cell surface uPA generation assay, qHTS; Potency, µM (series often up to 38.3 µM), for the others: at the top dose activity change, negative = inhibition, actives largely listed as inhibitors; 330,000 tested, 0.31% active; AID 540303; active = well fitted inhibition curve with a large enough effect; inconclusive = small, poorly fitted or top-dose-only effect; inactive = no such curve, though single readings can be large or run the other way; tested in mouse RAW 264.7 cells; also: % is scaled to controls: 0 for no effect and ±100 for the full control effect; nearly all actives have a fitted effect of over 55% in size
# Mito fusion act – inhibitors of mitochondrial division or activators of mitochondrial fusion. S. cerevisiae fusion-defective mutant growth rescue, CellTiterGlo 48 h. 320,000 tested, 0.23% active. Potency, µM (titrated, usually from 46.1 µM), without a hit: top-dose growth rescue (activation), hits mostly activators; also: % of control where 0% means no effect; nearly all actives have a fitted effect of over 45% in size
#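 Growth-rescue viability read-out: after 48 h at the non-permissive 37C in glycerol/ethanol YPEG, yeast mitochondrial fusion mutants are measured by CellTiterGlo luminescence; compounds (23 nl pinned per well) restoring growth score as division inhibitors or fusion activators.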
# Gal4-VP16 FLuc – counter-screen for ROR gamma inhibitors: Gal4-VP16 reporter; Drosophila S2 Gal4-VP16 UAS-luciferase, luminescence, 20 h; 310,000 tested, 3.5% active; AID 2546; Potency, µM (titrated, usually from 53.6 µM), for inactives: at the top dose activity, negative = inhibition, hits mostly inhibitors;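 also: Gal4-VP16 expression switched on by copper sulfate through the metallothionein promoter; % is scaled to controls: 0 for no effect and ±100 for the full control effect; nearly all actives have a fitted effect of over 50% in size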
# RORg inh – blocks mouse ROR gamma transcriptional activity; Drosophila S2 Gal4-RORgamma UAS-luciferase reporter, 20 h; Potency, µM (highest dose often 53.6 µM), without a hit: at the highest dose activity change, negative = inhibition, hits mostly inhibitors; 310,000 tested, 5.4% active; also: % is scaled to controls: 0 for no effect and ±100 for the full control effect; nearly all actives have a fitted effect of over 60% in size
# Target sequence (P51450 whole entry, looked up, the tested form may be a part): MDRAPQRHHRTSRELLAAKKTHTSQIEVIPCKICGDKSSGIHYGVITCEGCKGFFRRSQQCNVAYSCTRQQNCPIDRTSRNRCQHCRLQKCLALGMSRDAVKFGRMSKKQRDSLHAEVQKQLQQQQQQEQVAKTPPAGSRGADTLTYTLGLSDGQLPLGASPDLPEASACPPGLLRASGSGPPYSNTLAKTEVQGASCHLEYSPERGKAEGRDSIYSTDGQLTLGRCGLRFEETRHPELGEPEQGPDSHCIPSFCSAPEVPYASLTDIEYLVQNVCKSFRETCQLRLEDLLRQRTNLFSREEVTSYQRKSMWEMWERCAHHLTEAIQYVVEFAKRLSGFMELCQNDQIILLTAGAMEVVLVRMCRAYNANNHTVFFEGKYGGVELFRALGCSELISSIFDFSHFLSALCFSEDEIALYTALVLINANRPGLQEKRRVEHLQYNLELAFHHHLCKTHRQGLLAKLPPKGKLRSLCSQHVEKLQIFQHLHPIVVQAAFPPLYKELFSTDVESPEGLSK
#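 Luciferase reporter read in Schneider cells carrying Gal4-RORγ (mouse) and UAS-Photinus luciferase; cells given compound 1 h before 700 uM copper sulfate induction, then incubated 20 h at ambient temperature.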
# a7 integrin act – integrin-mediated muscular dystrophy alleviation activation. alpha7betagal myoblasts, beta-gal FDG fluorescence, 48 h. Potency, µM (titrated, usually from 38.3 µM), for inactives: top-dose activation, hits mostly activators. 350,000 tested, 0.064% active;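 also: 100% = response of the positive control SU9516; nearly all actives have a fitted effect of over 60% in size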
#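 alpha7betagal+/- myoblasts (passage 13, 250/well) treated 48 h at 37C with compounds at 1:260 dilution of DMSO stock. Lysed, then beta-galactosidase activity read as FDG fluorescence (ex 480/em 540) after 30 min, with pre-read for autofluorescence.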
# Chronic BCR inh – chronic active BCR signaling inhibition | ABC-DLBCL IkBa-CBG/CBR reporter, luminescence ratio, 4 h | Potency, µM (top dose mostly 46.1 µM), inactives show at the top dose activity change, negative = inhibition, most hits filed as inhibitors | 340,000 tested, 0.05% active | AID 493014; active = well fitted inhibition curve with a large enough effect in the signal ratio, with a control signal flat, not every such curve was filed as active; inconclusive = small, poorly fitted or top-dose-only effect, or effect the other way, or a change in a side signal; the % refers to the signal ratio;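 also: plate controls were basal doxycycline-induced cells for no effect and cells given 10 µM MG132 for full effect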
#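 TMD8 ABC-DLBCL cells carrying doxycycline-inducible green luciferase fused to IkappaBalpha plus unfused red luciferase were exposed to compounds (up to 46 uM) for 4 hrs at 37C. Activity came from the overlap-corrected green/red luminescence ratio.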
# * = called active by the depositor; i = inactive; u = inconclusive; x = no result given; [ ] = another dose, or the depositor's remark. Unless noted, calls follow the shape of the dose curve; as a rule, active = well fitted curve in the direction sought with a large enough effect; inconclusive = small, poorly fitted or top-dose-only effect, or another doubt; inactive = no such curve, though single readings can be large; an effect the other way counts as inactive or inconclusive. Potency is read from the fitted curve at half-maximal effect.
SMILES,uPA surface inh,Mito fusion act,Gal4-VP16 FLuc,RORg inh,a7 integrin act,Chronic BCR inh
Cc1ccc(-n2nc(C)c(/C=N/n3c(C)n[nH]c3=S)c2Cl)cc1,2%,-4%,-7%,3.5µM*,5%,u
Cc1ccc(N2CN(Cc3ccco3)CNC2=S)cc1,2%,-23%,u,11µM*,-1%,2%
O=C(NCc1ccco1)c1nc2c(nnn2Cc2ccccc2Cl)c(=O)[nH]1,-11%,0%,7.9µM*,14µM*,-3%,u
Cc1ccc(-n2cc(C(=O)c3ccccc3O)cn2)cc1,-4%,-3%,u,11µM*,12%,u
O=C(N/N=C/c1ccc(O)c2ncccc12)c1cccc(Br)c1,-13%,-1%,u,16µM*,-28%,-16%
O=C(OC1Cc2c(O)cc(O)cc2OC1c1cc(O)c(O)c(O)c1-c1c(C2Oc3cc(O)cc(O)c3CC2O)cc(O)c(O)c1O)c1cc(O)c(O)c(O)c1 (stereo not given),x,x,-3%,-2%,x,x
C#Cc1ccc([C@@H]2C=C(C(=O)NC3CC3)O[C@H](OCCCCO)C2)cc1,4%,-18%,8%,45%,13%,3%
C=CCNc1nc(N(c2ccccc2)c2ccccc2)nc(-n2ccnc2)n1,1%,-11%,-13%,11µM*,-26%,0%
Cc1cc(NC(=O)CCCS(=O)(=O)c2nc(-c3cccs3)cc(C(F)(F)F)n2)no1,-9%,-13%,0.89µM*,5.6µM*,-65%,u
COc1nc(NCc2cccnc2)nc(NC2CCCCC2)n1,-4%,13µM*,2%,44%,15%,u
CCn1c(C)nc2cc(C(=O)NN=C(C)c3ccc(C#N)cc3)ccc21,-3%,x,x,x,u,6%
COc1ccc(/C=N/Nc2nc(N3CCCCC3)nc(N3CCCCC3)n2)cc1[N+](=O)[O-],-1%,8%,-8%,16µM*,12%,2%
S=C(c1nc2ccccc2[nH]1)N1CCOCC1,2%,-3%,6.3µM*,5µM*,-14%,u
O=C(CCC(=O)Nc1ccccc1)N/N=C/c1ccc2c(c1)OCO2,0%,0%,2%,15%,-38%,4%
CCOc1cccc(=O)c2c(C)n(Cc3ccccc3)c(C)c12,-3%,u,-13%,-1%,0%,8%
COc1cc2c(cc1OC)-c1nnnn1C(C)(C)C2,x,-1%,x,-3%[0.365 µM],20%,-14%
CC(=O)/C(=N\Nc1ccccc1Cl)Sc1cccc2cccnc12,-2%,2%,4.5µM*,2.8µM*,u,-1%
COc1ccc(-c2nc3ccccc3n2Cc2ccc(C)cc2)cc1,-2%,5%,u,13µM*,-35%,x
O=C(CCN1CCN(C(c2ccccc2)c2ccccc2)CC1)N/N=C/c1ccc(O)cc1,-3%,-8%,19%,-7%,0%,-9%
CC(C)n1cc(CN2CCCC(C(=O)Nc3ccccc3Oc3cccnc3)C2)cn1 (stereo not given),-1%,-1%,-10%,15%,u,0%
O=C(C1CCCCC1)N(Cc1cccnc1)c1nc2ccc(F)cc2s1,x,x,x,x,x,29%
Fc1ccccc1C1c2cccn2CCN1C(=S)Nc1cccc(Br)c1 (stereo not given),-1%,8%,u,13µM*,0%,u
NC(=S)Nc1cccc2cn[nH]c12,3%,u,-17%,-2%,-5%,2%
CCOc1ccc2oc(C(=O)OCC(=O)NC(=O)NC3CCCC3)c(C)c2c1,-5%,4%,-20%,26%,11%,-2%
CCCCNC(=S)NNC(=O)CCn1cc(C)cn1,2%,-7%,6.3µM*,1.6µM*,19%,u
SMILES,uPA surface inh,Mito fusion act,Gal4-VP16 FLuc,RORg inh,a7 integrin act,Chronic BCR inh
CC(C)NC(=S)N1CCC(Cc2ccccc2)CC1,1%,0%,-20%,1.1µM*,-45%,-2%
CC(=O)OC[C@H]1O[C@@H](O/N=C2/[C@H]3O[C@@H]3[C@@H](O)[C@H]3[C@H]2CCn2c(=O)n(-c4ccccc4)c(=O)n23)[C@H](OC(C)=O)[C@@H](OC(C)=O)[C@@H]1OC(C)=O,x,x,-1%[10 µM],8%[10 µM],x,x
NNC(=O)c1ccc2ccccc2n1,-1%,-19%,1%,u,-32%,u
S=c1[nH]nc(-c2ccccn2)n1/N=C/c1ccc(Br)s1,4%,-3%,7.9µM*,7.1µM*,16%,17%
CCCCCC(=O)N(Cc1ccccc1)c1c(N)n(CCOC)c(=O)[nH]c1=O,0%,x,x,x,14%,x
COC(=O)c1ccc2c(=O)n(CCc3ccc(S(N)(=O)=O)cc3)c(SCC(=O)C(C)(C)C)nc2c1,x,x,x,x,x,2%
CCN(CC)c1ccc(NC(=S)Nc2ccc(F)cc2)cc1,-6%,9%,u,8.9µM*,-63%,-4%
CCc1ccc(CNC(=O)CCN2C(=O)COc3ccccc32)cc1,x,x,x,x,x,-19%
COc1ccc(-c2nn(-c3ccccc3)cc2/C=N/NC(=O)c2ccc3c(c2)OCO3)cc1,x,-1%,-26%,2.5µM*,x,-9%
Cc1ccccc1-c1cc2c(nn1)-c1ccccc1C2=O,-11%,-6%,8.9µM*,10µM*,-24%,5%
Nc1nc(=S)c2ncn(C3CCCCC3)c2[nH]1,3%,x,x,x,2%,x
Fc1ccc(Nc2nnc(C(F)(F)F)s2)cc1,-4%,-3%,-6%,18%,-14%,13%
COc1cccc(CNc2ncc(C(=O)Nc3cc(OC)c(OC)c(OC)c3)c(C)n2)c1,5.6µM*,7%,7%,19%,16%,u
Cc1cccc(-n2c(-c3ccoc3C)n[nH]c2=S)c1,1%,-5%,u,8.9µM*,2%,-13%
O=[N+]([O-])c1ccc(N2CCN(C(=S)Nc3ccc(F)cc3)CC2)cc1,-14%,-8%,u,u,-2%,0%
CCc1ccc(C(=O)CSC2=C(C#N)C(c3ccco3)C(C(C)=O)=C(C)N2)cc1 (stereo not given),x,3%,u,6.3µM*,x,17%
CCN(c1ccccc1)S(=O)(=O)c1ccc(C(=O)NC2CCN(Cc3ccccc3)CC2)cc1,-11%,x,x,x,-56%,u
CCOc1cccc(CNc2ccc(O)cc2)c1OCc1ccc(Cl)cc1,-1%,6%,u,u,-36%,13%
COc1ccc(/C=C/C(=O)NC2CCS(=O)(=O)C2)cc1 (stereo not given),1%,-2%,x,x,0%,u
C/C(=N\NC1=NCCN1)c1ccccc1,21%,8%,-5%,18%,-3%,-2%
CC(C)(C)OC(=O)C(Cl)(C(=O)OC(C)(C)C)c1ccc2nnnn2n1,-4%,-6%,u,13µM*,-60%,-10%
COCCN(C(=S)Nc1ccc(OC)c(Cl)c1)C1CCN(C(C)=O)CC1,x,x,x,x,16%,x
COCCCNC(=O)C1CCN(S(=O)(=O)c2ccc3nc4c(c(C(=O)O)c3c2)CCCCC4)CC1,-3%,-16%,-5%,-9%,28%,5%
N#C/C(=C(/O)COC(=O)CCC1CCCCC1)c1nc2ccccc2[nH]1,-3%,-3%,10µM*,11µM*,-10%,-2%
